Several values for one entry are separate records, joined by “and”; a condition that tells them apart may be missing. Equal values may be shown once. The campaign covered roughly 330,000 compounds. About 1,900 (0.58%) were called active. Roughly 4% stayed inconclusive and do not appear here. Cut-off read from the data, not from the text of the source: inconclusive = inhibition above about 70% without an active follow-up result; inactive = below that. A selection follows. Results with a measured potency or affinity are listed apart.

A short description of this assay: M. tuberculosis growth inhibition, HTS (AID 449762).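 Note: bacterial growth assessed after seven days of incubation.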 The settings on record: M. tuberculosis H37Rv growth inhibition, 7H9 media; at 25 µM; active compounds read high.
Consider `CCOC(=O)Cn1c(Br)nc2c1c(=O)[nH]c(=O)n2C`, for which the inhibition (commonly the drop in the measured response relative to a control, in per cent) was 2.17% (inactive).
The value for `Cc1[nH]nc2c1C(c1ccc(-c3ccccc3C#N)o1)C(C#N)=C(N)O2` (configuration not stated) was 16.8% (inactive).
Regarding `Cc1ccc(C2C(C#N)=C(N)Oc3n[nH]c(C)c32)cc1` (configuration not stated), the inhibition is 2.2% (inactive).
As for `CCN(c1ccccc1)S(=O)(=O)c1ccc(C(=O)Nc2ccncc2)cc1`, the inhibition is 48.8% (inactive).
The value for `Cc1ccc2ncnc(NCCC(=O)O)c2c1` was -11.8% (inactive); that for `NC(=O)CSc1nnc(NC(=O)c2ccc(S(=O)(=O)N3CCCCC3)cc2)s1` was 4.86% (inactive).
For `COc1cc2cnc(-c3ccccc3)c(-c3cc(OC)c(OC)c(OC)c3)c2cc1OC`, the inhibition is 27.5% (inactive).
As to `Fc1ccc2cnc(-c3ccccc3)c(-c3ccc(C(F)(F)F)cc3)c2c1`, the inhibition is 39.5% (inactive).
Under `CC(C)(C)c1ccc(OCCC(=O)NC2=NCCS2)cc1` stands 48.1% (inactive).
The value for `CCOc1ccc(OCCCC(=O)NC2=NCCS2)cc1` was 1.39% (inactive).
Under `O=c1ccc(-c2ccccc2)nn1Cc1ccccc1F` stands 4.51% (inactive).
For `COc1ccc(-c2cc(C(=O)NC(C)c3ccccn3)c3ccccc3n2)cc1OC` (configuration not stated), the inhibition was -9.49% (inactive).
The value for `CCCCCCCN1N=C(C)C(C(=O)c2ccccc2)C1=O` (configuration not stated) was 64.7% (inactive); that for `CC1=NN(c2ccccc2)C(=O)C1C(=O)c1cc([N+](=O)[O-])cc([N+](=O)[O-])c1` (configuration not stated) was -4.74% (inactive); that for `CN1CC(=O)N2C(c3cccc([N+](=O)[O-])c3)c3[nH]c4ccccc4c3C[C@H]2C1=O` (some centres not stated) was 6.28% (inactive).
Under `CCOc1cc2c3c(c1)C1(OCCO1)C(=O)N3C(C)(C)CC2C` (configuration not stated) stands 8.79% (inactive).
On to `CCOc1cc2c3c(c1)C1(Nc4ccccc4S1)C(=O)N3C(C)(C)CC2C` (configuration not stated), for which the inhibition is 22.3% (inactive).
In the case of `O=C(CN1CCN(c2ccccc2)CC1)NC(=O)NCc1ccco1`, the inhibition was -5.69% (inactive).
As to `CC(=O)Nc1ccc(S(=O)(=O)N(C)CC(=O)NC2=NCCS2)cc1`, the inhibition is -7.06% (inactive).
Under `CC1=NC(C)(C)Cc2ccccc21` stands -5.42% (inactive).
Under `CC1(C)CC(=O)C(C2=NC(C)(C)Cc3ccccc32)=C(O)C1` stands -7.77% (inactive); under `O=C(CN(C(=O)c1ccccc1)N1C(=O)CCC1=O)c1cccs1`, -6.33% (inactive).
Turning to `CN1CC(=O)N(CC(=O)N2N=C(c3ccc(Cl)cc3)CC2c2ccco2)C1=O` (configuration not stated), the inhibition is 22.3% (inactive).
The value for `CCC1(CC)NC(=O)N(CC(=O)N2N=C(c3ccc(Cl)cc3)CC2c2ccco2)C1=O` (configuration not stated) was 3.27% (inactive).
As to `O=C(N[C@@H]1C/C=C\C[C@@H](CC(=O)N(CCO)Cc2ccccc2)C(=O)N[C@@H](c2ccccc2)COC1=O)OCC1c2ccccc2-c2ccccc21`, the inhibition was 3.32% (inactive).
The value for `COc1cc2sc(-c3ccc(S(C)(=O)=O)cc3)c(C(=O)NCCCCO)c2cc1OC` was 4.06% (inactive); that for `CCc1c(C)nc(N2CCN(c3cccc(OC)c3)CC2)[nH]c1=O` was -3.6% (inactive).
For `Cc1ccc(-c2nc3ccc(Cl)cc3c(=O)n2O)cc1`, the inhibition is 54.8% (inactive).
For the molecule `O=c1c2ccccc2nc(-c2ccc([N+](=O)[O-])cc2)n1O`, the inhibition is 30.3% (inactive).
Regarding `CSCCCNC(=S)Nc1ccc(N2CCOCC2)cc1N1CCOCC1`, the inhibition was 6.87% (inactive).
The value for `Cc1cc(C)c(C(=O)COC(=O)c2nn(C)c(=O)c3ccccc23)cc1C` was -5.14% (inactive); that for `Cc1ccc(Sc2ccc(C(=O)N3CCOCC3)cc2[N+](=O)[O-])cc1` was 0.73% (inactive); that for `O=C(O)/C=C/C(=O)Nc1ccc(O)cc1` was -6.75% (inactive).
With `O=C(O)/C=C/C(=O)Nc1ccc(C(=O)c2ccccc2)cc1`, the inhibition was 3.27% (inactive).
For `CC(=O)C[C@H](O)CC(=O)[C@H]1OC(=O)[C@H](C)CCCCc2ccccc21`, the inhibition was -1.44% (inactive).
For `O=C(O)c1cc(N/N=C/c2ccc(-c3ccc(F)cc3)o2)ccc1Cl`, the inhibition was 13.7% (inactive).
Under `CCCn1c(CCC(=O)Nc2ccccc2Cc2ccccc2)nc2cc(S(=O)(=O)N3CCOCC3)ccc21` stands -3.41% (inactive); under `COc1ccc2noc3c2c1C(=O)c1ccccc1-3`, 38.9% (inactive).
Under `CCOc1ccc2noc3c2c1C(=O)c1ccccc1-3` stands 6.97% (inactive); under `NC(=O)COc1ncnc2scc(-c3ccc(F)cc3)c12`, -9.11% (inactive); under `c1ccc(-c2nccc(-c3ccc(-n4cnc5ccccc54)cc3)n2)cc1`, 16% (inactive).
Consider `c1ccc2c(c1)ncn2-c1ccc(-c2ccnc(-c3ccncc3)n2)cc1`, for which the inhibition is -0.53% (inactive).
For the molecule `CCN(CC)S(=O)(=O)c1cccc(C(=O)NCCCn2ccnc2)c1`, the inhibition is 3.66% (inactive).
The value for `CN1CCc2cccc3c2[C@H]1Cc1ccc(O)c(O)c1-3` was 29.9% (inactive) and 14.3% (inactive) and 5.91% (inactive).
For `CN1CCc2cccc3c2C1Cc1ccc(O)c(O)c1-3` (configuration not stated), the inhibition was 35.5% (inactive).
As to `CC1CCc2c(sc3ncnc(NCCN4CCOCC4)c23)C1` (configuration not stated), the inhibition was 1.22% (inactive).
For the molecule `COCCCNc1ncnc2sc3c(c12)CCC(C)C3` (configuration not stated), the inhibition was 13.1% (inactive).
Under `COc1cc(C)cc(CN2CC=C(c3ccccc3)CC2)c1O` stands 4.09% (inactive); under `Cn1nc(C(=O)NCC(c2cccs2)N2CCOCC2)c2ccccc2c1=O` (configuration not stated), -7.54% (inactive).
Under `CCOCCN1CCN(c2c(C)c(C)nc3cc(-c4cc(OC)cc(OC)c4)nn23)CC1` stands -16.2% (inactive); under `CCc1c(C)nc2cc(-c3cc(OC)cc(OC)c3)nn2c1N1CCN(CCN2CCOCC2)CC1`, -1.99% (inactive).
The value for `COc1ccc(OC)c(NC(=O)c2ccc(S(=O)(=O)N3CCN(C)CC3)cc2)c1` was -1.22% (inactive).
For `Cc1ccc(CNS(=O)(=O)c2ccc(-n3cnnn3)c(C)c2)cc1`, the inhibition is 5.67% (inactive).
The value for `COc1cc(OC)cc(-c2c(C#Cc3ccsc3)c3cc(-c4ccc(CN5CCOCC5)cc4)ccc3n2C)c1` was 1.54% (inactive); that for `COc1cccc(-c2c(-c3cc(OC)cc(OC)c3)n(C)c3ccc(-c4cnc(N5CCOCC5)nc4)cc23)c1` was 6.76% (inactive).
On to `COc1ccc(NS(=O)(=O)c2cccc(C(=O)N3CCN(Cc4ccc5c(c4)OCO5)CC3)c2)cc1`, for which the inhibition was 12.7% (inactive).
The value for `O=Cc1cn(-c2ccccc2)nc1-c1cccnc1` was -1.66% (inactive); that for `O=C(/C=C/c1cn(-c2ccccc2)nc1-c1cccnc1)N1CCCCC1` was -0.1% (inactive); that for `Cc1nc2c(-c3ccccc3)c(C)nn2c(C)c1CCC(=O)N1CCC2(CC1)OCCO2` was 8.75% (inactive).
In the case of `COc1cc(/C=C/C(=O)OCC(=O)NCCc2ccccc2)ccc1OC(F)F`, the inhibition is -11.9% (inactive).
The value for `N#C/C(=C/c1ccc(Sc2nc3ccccc3[nH]2)o1)c1cccc(F)c1` was 3% (inactive); that for `N#C/C(=C\c1ccc(Sc2nc3ccccc3[nH]2)o1)c1ccccc1` was -1.33% (inactive); that for `CCOC(=O)Cn1nc(C)n(-c2ccccc2)c1=O` was -8.51% (inactive).
The value for `C[C@H](Cc1ccccc1)Nc1ncnc2c1ncn2[C@@H]1O[C@H](CO)[C@@H](O)[C@H]1O` was -4.76% (inactive); that for `CN(C)c1ncnc2c1ncn2C1OC(CO)C(O)C1O` (configuration not stated) was -4.17% (inactive); that for `CCOc1ccccc1-n1nnnc1SCC(=O)OC` was 3.09% (inactive).
With `Cc1cc(C)n2c(Br)c(CN3CCCC(C)C3)nc2n1` (configuration not stated), the inhibition was -0.64% (inactive).
Under `Clc1ccc(CN2C3=NCCN3c3ccccc32)cc1Cl` stands -11.7% (inactive); under `CCOc1cccc(-c2c(C(=O)N/N=C/c3sccc3C)nnn2-c2nonc2N)c1`, 3.18% (inactive); under `CCc1ccc(NC(=O)CSc2nc3ncc(Br)cc3[nH]2)cc1`, 49.8% (inactive).
The value for `O=C(CSc1nc2ncccc2[nH]1)Nc1ccc2c(c1)OCO2` was -7.9% (inactive).
Under `N#Cc1ccccc1OCc1cccc(S(=O)(=O)N2CCOCC2)c1` stands -6.86% (inactive).
On to `OCCN(CC#CC(O)(c1ccccc1)C1CCCC1)CCO` (configuration not stated), for which the inhibition is 3.68% (inactive).
Under `Cn1c(CCn2ccccc2=O)nc2cc(NC(=O)COc3ccccc3)ccc21` stands 0.17% (inactive); under `CCCC(=O)N1CCCC(c2nc(-c3cccc(OC)c3)no2)C1` (configuration not stated), -8.11% (inactive).
With `COc1ccc(N2CCN(C(=O)c3ccc(Oc4ccc(C(F)(F)F)cn4)cc3)CC2)cc1`, the inhibition was 10.5% (inactive).
Turning to `O=C(c1ccc(Oc2ccc(C(F)(F)F)cn2)cc1)N1CCN(c2ccccc2)CC1`, the inhibition was 46.7% (inactive).
The value for `Cc1ccc(S(=O)(=O)N2CCCCC2)cc1NC(=O)COC(=O)c1ccccc1F` was -3.82% (inactive); that for `CCOc1ccc(NC(=O)CN(C)C(=O)c2c(-c3ccccc3Cl)noc2C)cc1OCC` was 1.46% (inactive).
Consider `COc1ccccc1-n1cnnc1SCC(=O)Nc1cc(C)on1`, for which the inhibition is -1.02% (inactive).
As to `COC(=O)c1c(C(=O)OC)c2n(c1C)CCC2`, the inhibition is -2.13% (inactive).
The value for `Cc1cc(C)c2ccc(N)nc2c1O` was -11.8% (inactive).
Under `Cc1cc(C)c2ccc(C(=O)O)nc2c1O` stands -5.39% (inactive).
Consider `CCOc1ccc2[nH]cc(C(=O)N3CCN(CC)CC3)c(=O)c2c1`, for which the inhibition was 5.18% (inactive).
Under `COc1ccc(-c2noc(CCCC(=O)Nc3ccc(C(N)=O)cc3)n2)cc1` stands -3.01% (inactive).
`Cc1cccc(-c2noc(CCC(=O)Nc3ccc(C(N)=O)cc3)n2)c1`: the inhibition is 4.71% (inactive).
With `Cc1ccc(C)c(S(=O)(=O)N2CCN(C(=O)CCc3c[nH]c4ccccc34)CC2)c1`, the inhibition was -3.94% (inactive).
As to `CSc1nsc(/C=C/Nc2ccc(C)cc2)c1C#N`, the inhibition is 18.6% (inactive).
The value for `CSc1nsc(/C=C/Nc2ccc(F)cc2F)c1C#N` was 7.19% (inactive); that for `O=c1c2cnn(-c3ccccc3)c2ncn1Cc1cccc(Cl)c1` was 0.84% (inactive); that for `O=C(COc1ccccc1)Nc1ncccn1` was -7.9% (inactive).
In the case of `NNC(=O)COc1cccc(Oc2ccccc2)c1`, the inhibition is 7.98% (inactive).

The values above are taken from PubChem BioAssay AID449762 (Southern Research Specialized Biocontainment Screening …, 2010).
